Rows were chosen to be rich in hits. Some 21% of all compounds tested hit in one or more screens of this group.
CHX counter: Cycloheximide Counterscreen for Small Molecule Inhibitors of Shiga Toxin. cell reporter, cycloheximide protein synthesis inhibition counterscreen. max response, %. 12% of 300,000 active; in the data active = max response mostly above about 13%, no sharp cut-off; inactive = mostly below about 14%; also: read at 38.3 µM for the half of the compounds with a filed dose; 0% is about no effect
Pf growth 48h: Primary qHTS for delayed death inhibitors of the malarial parasite plastid, 48 hour incubation; P. falciparum luciferase growth in erythrocytes, 48 h; AID 504832, 2011; Potency, µM (highest dose often 28.7 µM), without a hit: at the highest dose activity change, negative = inhibition, hits mostly inhibitors; 5.9% of 310,000 active; also: potency is read from the fitted curve at half-maximal effect; % is scaled to controls: 0 for no effect and ±100 for the full control effect
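Parasite viability was followed by luminescence of a genomically integrated firefly luciferase. Cultures held 0.1% parasitemia at 2% hematocrit (final), incubated under 5% CO2 at 37 C.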
Shiga inhibitor: A qHTS for Small Molecule Inhibitors of Shiga Toxin. Vero cells, Shiga toxin protein synthesis inhibition reporter. inhibition, % at 38.7 µM. 9.2% of 290,000 active; in the data active = inhibition mostly above about 28%, no sharp cut-off; inactive = mostly below about 43%; also: 0% is about no effect
Pf growth 96h: Primary qHTS for delayed death inhibitors of the malarial parasite plastid, 96 hour incubation. Potency, µM (doses to about 28.7 µM), inactives show top-dose activity change, negative = inhibition, hits mostly inhibitors. AID 504834, 2011. P. falciparum luciferase reporter growth, 96 h. 6.9% of 320,000 active; also: potency is read from the fitted curve at half-maximal effect; % is scaled to controls: 0 for no effect and ±100 for the full control effect
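Erythrocytes infected with luciferase-expressing P. falciparum were dispensed at 2% hematocrit and 0.05% parasitemia (final), then incubated with compounds 96 hours at 37 C in 5% CO2. Luminescence after detection reagent addition reported growth.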
* = called active by the depositor. Unless noted, calls follow the shape of the dose curve; as a rule, active = well fitted inhibition curve with a large enough effect; inconclusive = small, poorly fitted or top-dose-only effect, or another doubt; inactive = no such curve, though single readings can be large or run the other way.

How did CCOc1ccc(CNC(=O)CCn2c(=O)oc3ccccc32)cc1OC do in these assays?
CHX counter: -1.6; Pf growth 48h: inconclusive; Shiga inhibitor: -14.4; Pf growth 96h: 9.28µM*

What do the screens show for `Cc1c(-c2ccc(Cl)cc2)oc(=O)c2c(N)n(-c3ccccc3)nc12`?
CHX counter: 24.5*; Pf growth 48h: 20.1%; Shiga inhibitor: 17.2; Pf growth 96h: -6.3%

What do the screens show for `CCn1c(SCC(=O)Nc2ccc(N(C)C)cc2)nnc1-c1ccco1`?
CHX counter: 12.7; Pf growth 48h: 14.4%; Shiga inhibitor: 27.6; Pf growth 96h: 2.4%

What do the screens show for `Cc1ccc2c(c1)NC(=O)C(CC(=O)NCCN(C)C)O2` (stereo not drawn)?
CHX counter: 5.5; Shiga inhibitor: 8.5; Pf growth 96h: 1.65µM*

How did CCN(CC)C(=O)Cn1cnc2sc(C(=O)N3CCN(Cc4ccc5c(c4)OCO5)CC3)c(C)c2c1=O do in these assays?
CHX counter: 12.3; Pf growth 48h: -15.1%; Shiga inhibitor: 1.4; Pf growth 96h: inconclusive

What do the screens show for `COc1ccc(NC(=O)COc2ccccc2)cc1Cl`?
CHX counter: 12.6; Pf growth 48h: 5.8%; Pf growth 96h: inconclusive

How did C=CCn1c(=O)[nH]c2cc(C(=O)N3CCN(c4cccc(Cl)c4)CC3)ccc2c1=O do in these assays?
CHX counter: 6.4; Pf growth 48h: inconclusive; Shiga inhibitor: 9.4; Pf growth 96h: 32.6%

What do the screens show for `CN(CCc1ccccc1)Cc1nc(-c2cnccn2)no1`?
CHX counter: 1.9; Pf growth 48h: 17.8%; Shiga inhibitor: -6.7; Pf growth 96h: inconclusive

What do the screens show for `COc1cc(Cl)c(NS(=O)(=O)c2cc3[nH]c(=O)c(=O)[nH]c3cc2C)c(OC)c1`?
CHX counter: -2.3; Pf growth 48h: inconclusive; Shiga inhibitor: 1.9; Pf growth 96h: inconclusive

What do the screens show for `Cc1c(C)c2ccc(OCC(=O)Nc3ccccn3)c(C)c2oc1=O`?
CHX counter: 21.8*; Pf growth 48h: -19.3%; Shiga inhibitor: 34.9*; Pf growth 96h: 1.3%

Results for Cc1ccnc(SCC(=O)NC2CCCCCC2)n1 ?
CHX counter: 11.6; Pf growth 48h: 19.5%; Shiga inhibitor: 11.7; Pf growth 96h: 11.0%

What do the screens show for `COC(=O)c1ccccc1NC(=O)NCc1c(C)nn(C)c1C`?
CHX counter: 4.1; Pf growth 48h: 38.9%; Shiga inhibitor: 6.2; Pf growth 96h: inconclusive

Results for Cc1nn(-c2ccccn2)c2c1C(=O)C(Br)CC2 (stereo not drawn) ?
CHX counter: 11.5; Pf growth 48h: inconclusive; Shiga inhibitor: -11.9; Pf growth 96h: 29.6%

What do the screens show for `COc1ccccc1OCC(=O)Nc1ccncc1`?
CHX counter: 9.5; Pf growth 48h: 52.9%; Shiga inhibitor: 21.9; Pf growth 96h: 0.522µM*

How did Cc1cc(F)ccc1NC(=O)CCc1c(C)nn(-c2ccc(N3CCCCC3)nn2)c1C do in these assays?
CHX counter: -2.8; Pf growth 48h: 3.5%; Shiga inhibitor: -2.7; Pf growth 96h: 29.9%

What do the screens show for `COc1cccc(CC2(CO)CCCN(Cc3cn[nH]c3C3CCCCC3)C2)c1` (stereo not drawn)?
CHX counter: -1.2; Pf growth 48h: inconclusive; Shiga inhibitor: -7.9; Pf growth 96h: inconclusive

Results for O=C1c2cccc3cccc(c23)C(=O)N1CC1CCCO1 (stereo not drawn) ?
CHX counter: 23.7; Pf growth 48h: 46.2%; Shiga inhibitor: 17.8; Pf growth 96h: inactive

What do the screens show for `CC(C)(C)NC(=O)Cn1nnc(-c2ccc(OCc3c(F)cccc3Cl)cc2)n1`?
CHX counter: 12.7*; Pf growth 48h: inconclusive; Shiga inhibitor: 33.1; Pf growth 96h: inconclusive

How did CCOC(=O)c1sc(-c2ccc(F)cc2)cc1N do in these assays?
CHX counter: 45.7*; Pf growth 48h: 142.3%; Shiga inhibitor: 125.1*

Results for Cc1ccccc1OCCn1c(=O)oc2ccccc21 ?
CHX counter: -3.1; Pf growth 48h: inconclusive; Shiga inhibitor: 8.9; Pf growth 96h: -20.5%

What do the screens show for `CC(N=Cc1c(O)n(C2CC2)c(=S)[nH]c1=O)c1ccccc1` (stereo not drawn)?
CHX counter: -1.6; Pf growth 48h: 13.6%; Shiga inhibitor: -4.9; Pf growth 96h: 16.1%

How did O=P(O)(O)OP(=O)(O)O do in these assays?
Pf growth 48h: 3.79µM*; Pf growth 96h: inconclusive

Results for COc1ccccc1CNC(=O)COc1ccc(S(=O)(=O)N2CCOCC2)cc1C ?
CHX counter: 3.8; Pf growth 48h: 0.0%; Shiga inhibitor: -6.8; Pf growth 96h: -1.5%

What do the screens show for `CCC(C(=O)NCCC(C)C)n1ccc2cc(S(=O)(=O)N3CCCCC3)ccc21` (stereo not drawn)?
CHX counter: 15.6; Pf growth 48h: 11.7µM*; Shiga inhibitor: -6.7; Pf growth 96h: 36.4%

What do the screens show for `Cc1ccc(NC(=O)CCc2c(C)nn(-c3ccc(N4CCCCC4)nn3)c2C)cc1`?
CHX counter: 53.3*; Pf growth 48h: 43.4%; Shiga inhibitor: 86.4*; Pf growth 96h: inconclusive

How did O=C(c1ccccc1)c1ncc[nH]1 do in these assays?
CHX counter: 18.7*; Pf growth 48h: 53.9%; Shiga inhibitor: 36.0; Pf growth 96h: 91.7%

Results for COc1cc(C(=O)Nc2ccc(NC(C)=O)cc2)ccc1OCc1ccccc1 ?
CHX counter: 8.8; Pf growth 48h: 4.8%; Shiga inhibitor: -9.3; Pf growth 96h: -7.2%

Results for COc1cc(CO)c(OC)c([N+](=O)[O-])c1 ?
CHX counter: -2.1; Pf growth 48h: 33.8%; Shiga inhibitor: 16.7; Pf growth 96h: 53.1%

What do the screens show for `O=c1nc(-c2ccccc2)c2ccccc2[nH]1`?
CHX counter: 2.1; Shiga inhibitor: -0.9; Pf growth 96h: -25.3%

Results for COc1ccc(-n2nc(C(=O)NCC(=O)N3CCCCCC3)c3ccccc3c2=O)c(OC)c1 ?
CHX counter: 16.1*; Pf growth 48h: -10.5%; Shiga inhibitor: 55.2; Pf growth 96h: inconclusive

What do the screens show for `COc1ccc(C(=O)O/N=C(/C)c2cccs2)cc1`?
CHX counter: 34.4*; Shiga inhibitor: 60.8*; Pf growth 96h: 12.9%

What do the screens show for `O=C(Nc1ccc(Cl)c(Cl)c1)Nc1ccon1`?
CHX counter: 17.6*; Pf growth 48h: 1.0%; Shiga inhibitor: 14.6; Pf growth 96h: 76.8%

Results for CCC(C)c1ccccc1N1CC(C(=O)NCCC2=CCCCC2)CC1=O (stereo not drawn) ?
Pf growth 48h: inconclusive; Pf growth 96h: 14.7µM*

Results for COc1cccc(-c2nnc(NC(=O)Cc3cccs3)s2)c1 ?
CHX counter: 22.1*; Pf growth 48h: 15.2%; Shiga inhibitor: 32.0; Pf growth 96h: 37.0%

What do the screens show for `COc1ccc(C2=NN3C(=O)c4c(ccc(OC)c4OC)C3C2)cc1` (stereo not drawn)?
CHX counter: 12.4; Pf growth 48h: 2.62µM*; Shiga inhibitor: -10.1; Pf growth 96h: -15.8%

How did Cc1ccc(S(=O)(=O)N(C)C)cc1NC(=S)NNC(=O)C(N)=O do in these assays?
CHX counter: -3.9; Pf growth 48h: 1.4%; Shiga inhibitor: -4.6; Pf growth 96h: 41.9%
